The sample as a whole holds a higher share of hits than the screen did.
Bead autofluor = flagged as autofluorescent in microsphere protease counterscreen; compound autofluorescence counterscreen, microsphere flow cytometry; stronger effect = higher value; hit rate 3.1% among 360,000; AID 624483; fluorescence intensity (no concentration beside the values); in the data active = fluorescence intensity above about 16000; inconclusive = no clear call, values can overlap the other calls
BoNT F protease = inhibitors of Botulinum neurotoxin F light chain protease. Multiplex microsphere protease cleavage assay, flow cytometry. inhibition, % at 10 µM. hit rate 0.22% among 360,000. AID 588497; in the data active = inhibition above about 35%, passing the limit was not always enough; inconclusive = no clear call, values can overlap the other calls; note: plate controls were buffer without enzyme for full effect and enzyme alone for no effect
Anthrax LF inh2 = inhibitors of Bacillus anthracis lethal factor protease | hit rate 0.12% among 360,000 | multiplex microsphere protease cleavage assay, LF | inhibition, % at 10 µM; note: plate controls were buffer without enzyme for full effect and enzyme alone for no effect
Target sequence (P15917 whole entry, looked up): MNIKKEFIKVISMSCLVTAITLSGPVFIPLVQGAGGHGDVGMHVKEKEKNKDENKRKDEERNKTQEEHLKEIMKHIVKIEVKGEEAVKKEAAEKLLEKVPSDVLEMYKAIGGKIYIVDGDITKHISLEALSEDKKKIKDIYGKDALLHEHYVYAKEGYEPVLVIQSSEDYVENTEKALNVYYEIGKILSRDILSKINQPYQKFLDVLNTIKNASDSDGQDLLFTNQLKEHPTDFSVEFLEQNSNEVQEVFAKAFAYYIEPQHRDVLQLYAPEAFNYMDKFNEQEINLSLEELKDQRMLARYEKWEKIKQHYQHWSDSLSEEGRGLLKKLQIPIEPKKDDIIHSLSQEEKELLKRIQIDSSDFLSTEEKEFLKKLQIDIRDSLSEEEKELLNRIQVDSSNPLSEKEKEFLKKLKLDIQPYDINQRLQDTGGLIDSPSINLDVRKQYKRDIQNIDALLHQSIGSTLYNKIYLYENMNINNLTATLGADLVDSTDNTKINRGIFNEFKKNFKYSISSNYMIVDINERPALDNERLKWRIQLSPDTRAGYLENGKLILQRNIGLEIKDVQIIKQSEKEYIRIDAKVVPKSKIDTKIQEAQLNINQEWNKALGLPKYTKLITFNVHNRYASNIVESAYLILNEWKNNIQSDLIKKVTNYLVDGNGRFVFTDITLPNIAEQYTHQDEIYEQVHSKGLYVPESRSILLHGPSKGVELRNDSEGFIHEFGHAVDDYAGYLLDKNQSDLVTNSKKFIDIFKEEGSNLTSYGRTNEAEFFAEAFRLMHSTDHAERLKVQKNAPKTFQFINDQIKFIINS
BoNT A protease = inhibitors of Botulinum neurotoxin A light chain protease. multiplex microsphere protease substrate cleavage, flow cytometry. inhibition, % at 10 µM. hit rate 0.17% among 360,000. AID 588499; note: plate controls were buffer without enzyme for full effect and enzyme alone for no effect
TcdB GH inh = inhibitors of Clostridioides difficile toxin B glycohydrolase. TcdB glycohydrolase enzymatic assay, plate reader. P18177. inhibition, % at 9.99 µM. hit rate 0.24% among 350,000; in the data active = inhibition above about 10%
Numbers without * were called inactive. Cut-off read from the data, not from the text of the source, unless noted: active = inhibition above about 30%; inconclusive = no clear call, values can overlap the other calls; inactive = below that.

For O=C(COC(=O)C1(c2ccc(F)cc2)CCCC1)NC1CC1 the results were Bead autofluor 17844*, BoNT F protease -2.9, Anthrax LF inh2 1.2 and BoNT A protease -3.2.
`Cc1ccc2nc(NCCO)nc(-c3ccccc3)c2c1` gave Bead autofluor 23056*, BoNT F protease -0.3, Anthrax LF inh2 1.4 and BoNT A protease 1.1.
For CCN(CC)c1ccc(NC(=O)COC(=O)c2cccs2)cc1 the results were Bead autofluor 22712*, BoNT F protease -0.2, Anthrax LF inh2 -2.7 and BoNT A protease -0.1.
Screening CCc1c(C(=O)Nc2nnc(C3CC3)s2)csc1C returned Bead autofluor 21291*, BoNT F protease 0.0, Anthrax LF inh2 1.3, BoNT A protease inconclusive and TcdB GH inh 3.1.
Screening Cc1noc(C)c1S(=O)(=O)N(C)C[C@H]1Oc2ccc(NC(=O)CCN3CCOCC3)cc2CC(=O)N([C@H](C)CO)C[C@@H]1C returned TcdB GH inh -2.0.
Screening CO[C@@H]1CN(C)C(=O)c2cc(NS(=O)(=O)c3ccc(F)cc3)ccc2OC[C@H](C)NC[C@@H]1C returned TcdB GH inh 0.3.
CCn1c(=O)cc(SCC(=O)NCCCN2CCN(c3ccc(F)cc3)CC2)c2ccccc21 was read as Bead autofluor 20024*, BoNT F protease 0.7, Anthrax LF inh2 -0.5 and BoNT A protease 2.2.
For Cc1ccc(-c2nc(CSCC(=O)NCCN3CCN(Cc4ccccc4)CC3)c(C)o2)cc1 the results were Bead autofluor 17085*, BoNT F protease -5.3, Anthrax LF inh2 -2.7 and BoNT A protease -2.9.
Screening Cc1ccc(CNC(=O)c2ccc(Br)o2)cc1 returned Bead autofluor 5929, BoNT F protease 2.9, Anthrax LF inh2 -6.1, BoNT A protease 0.1 and TcdB GH inh 0.6.
Screening O=C(Nc1ccc(O)cc1)c1ccc2c(c1)C(=O)N(Cc1ccco1)C2=O returned Bead autofluor 2149, BoNT F protease -13.6, Anthrax LF inh2 -0.7, BoNT A protease -2.6 and TcdB GH inh 16.4*.
COc1ccc(C(C(=O)NC2CCCC2)N(C(=O)c2snc(-c3ccc(F)cc3)c2N)c2ccc(OC)cc2)cc1 (stereo unspecified) was read as Bead autofluor 21490*, BoNT F protease 0.1, Anthrax LF inh2 0.5 and BoNT A protease -1.3.
For Cc1ccc(NC(=O)Cn2c(C)cc(C)c(C#N)c2=O)c(Cl)c1 the results were Bead autofluor 23456*, BoNT F protease -4.8, Anthrax LF inh2 -4.1 and BoNT A protease -4.1.
O=C(Nc1cccc(C(F)(F)F)c1)c1cccn(Cc2ccc3c(c2)OC(F)(F)O3)c1=O was read as Bead autofluor 20449*, BoNT F protease -2.0, Anthrax LF inh2 -0.4 and BoNT A protease -1.5.
For Cc1ccccc1NC(=O)c1ocnc1C the results were Bead autofluor 5817, BoNT F protease -6.7, Anthrax LF inh2 4.4, BoNT A protease 0.3 and TcdB GH inh -1.0.
Screening CCN(CC)Cc1cc(C(C)=O)ccc1OCC(C)C returned Bead autofluor 16228*, BoNT F protease 0.0, Anthrax LF inh2 -3.0, BoNT A protease -0.1 and TcdB GH inh 3.1.
For O=C(O)c1ccc(NC(=O)c2ccc3c(c2)C(=O)N(c2ccccc2)C3=O)cc1 the results were Bead autofluor 3956, BoNT F protease 37.8*, Anthrax LF inh2 0.2, BoNT A protease 0.1 and TcdB GH inh 0.0.
Cc1cc(NC(=O)c2cc(C)on2)no1 was read as Bead autofluor 23413*, BoNT F protease -3.1, Anthrax LF inh2 -0.5 and BoNT A protease 0.3.
`c1ccc(Oc2ncnc3sccc23)cc1` gave Bead autofluor 3990, BoNT F protease 1.9, Anthrax LF inh2 -1.5, BoNT A protease 0.0 and TcdB GH inh 1.7.
N#C/C(=C/c1ccc(Sc2nc3ccccc3[nH]2)o1)c1ccccc1F was read as Bead autofluor 16534*, BoNT F protease -4.2, Anthrax LF inh2 -2.2 and BoNT A protease inconclusive.
For COc1ccc(OC)c(NC(=O)CC2SC(=Nc3ccccc3)N(CCc3ccccn3)C2=O)c1 (stereo unspecified) the results were Bead autofluor 2027, BoNT F protease -3.6, Anthrax LF inh2 -1.0, BoNT A protease 1.1 and TcdB GH inh -0.3.
`O=C(C[C@@H]1CC[C@@H]2[C@H](COC[C@H](O)CN2Cc2ccccc2)O1)N[C@H]1CCN(Cc2ccccc2)C1` gave TcdB GH inh -0.7.
For CCCCC(=O)NC(NC(=S)N1CCOCC1)C(Cl)(Cl)Cl (stereo unspecified) the results were Bead autofluor 23068*, BoNT F protease 1.7, Anthrax LF inh2 -2.4, BoNT A protease inconclusive and TcdB GH inh 0.3.
O=C(Nc1ccccc1)C1Cc2ccccc2CN1C(=O)c1ccco1 (stereo unspecified) was read as Bead autofluor 8551, BoNT F protease 2.7, Anthrax LF inh2 14.2 and BoNT A protease 1.2.
For C[C@@H](NC(=O)C[C@H]1CC[C@@H](NC(=O)C2CCOCC2)[C@@H](CO)O1)c1ccccc1 the results were TcdB GH inh 0.8.
`CCn1c(SCc2nc3ccccc3[nH]2)nnc1-c1ccncc1` gave Bead autofluor 4858, BoNT F protease -2.4, Anthrax LF inh2 6.2, BoNT A protease 1.6 and TcdB GH inh 0.0.
`COc1ccc(-c2cc(C(=O)O)c(C)o2)cc1OC` gave Bead autofluor 20243*, BoNT F protease 0.0, Anthrax LF inh2 -4.7 and BoNT A protease 0.6.
`FC(F)(F)c1ccccc1NC(=S)Nc1ccccc1` gave Bead autofluor 3205, BoNT F protease -37.0, Anthrax LF inh2 10.1, BoNT A protease -3.9 and TcdB GH inh -0.4.
`CCOC(=O)c1[nH]c(C)c(C(=O)Nc2cccc(Cl)c2C)c1C` gave Bead autofluor 19613*, BoNT F protease 3.4, Anthrax LF inh2 -4.1 and BoNT A protease 2.6.
For Nc1nc(COc2ccc3ccccc3c2)cs1 the results were Bead autofluor 7332, BoNT F protease -7.6, Anthrax LF inh2 -5.8 and BoNT A protease -1.5.
O=C(C[C@H]1CC[C@@H]2[C@H](COC[C@@H](O)CN2CCc2ccccc2)O1)NCc1ccc(F)cc1 was read as TcdB GH inh -0.9.
Screening CCC(=O)N1C[C@@H]2[C@H](c3ccccc31)[C@H](CO)N2CC1CCCC1 returned TcdB GH inh 0.3.
COc1cc(CNCC(C)C)c(Br)cc1OCC(=O)NCc1ccccc1 was read as Bead autofluor 16297*, BoNT F protease -7.8, Anthrax LF inh2 -4.9 and BoNT A protease -0.5.
For C=CCn1c(O)c(C(CC)=NCCc2ccccc2)c(=O)[nH]c1=O the results were Bead autofluor 22909*, BoNT F protease -1.7, Anthrax LF inh2 -0.4 and BoNT A protease inconclusive.
For CCS(=O)(=O)Nc1cccc(C2=NN(S(C)(=O)=O)C(c3ccccc3)C2)c1 (stereo unspecified) the results were Bead autofluor 7796, BoNT F protease 8.2, Anthrax LF inh2 0.2, BoNT A protease -0.8 and TcdB GH inh -0.9.
For O=C(NCC1CCCO1)c1cc2n(n1)C(C(F)(F)F)CC(c1ccc(Br)cc1)N2 (stereo unspecified) the results were Bead autofluor 20177*, BoNT F protease 0.7, Anthrax LF inh2 2.0 and BoNT A protease inconclusive.
Screening CCOc1ccc(S(=O)(=O)N/N=C2/CC(c3ccccc3)Oc3ccccc32)cc1 (stereo unspecified) returned Bead autofluor 19045*, BoNT F protease 12.3, Anthrax LF inh2 -6.5 and BoNT A protease 7.8.
For CCOC(=O)c1ccccc1NC(=O)c1cc2sccc2n1C the results were Bead autofluor 22752*, BoNT F protease 1.7, Anthrax LF inh2 -1.1 and BoNT A protease 1.5.
